About 83,000 compounds went through this panel and 20% of them were active in at least one assay; those are over-represented in the sample as a whole.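 48-hour exposure, single concentration, 96-well plates; percent growth endpoint where 0 means no net growth. Active: below 10.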 A number with no mark means an inactive call. The source made the active and inactive calls.

What all share (test): NCI-60 one-dose screen, 48 h (100 = growth as untreated, 0 = no growth, -100 = all killed)
Holding throughout (details): 10 µM unless noted

Test [1] concerns HCT-15 colon.
Test [2] has as its system SNB-75 CNS.
In test [3] the test system is SNB-19 CNS.
In test [4] the test system is U251 CNS.
Test [5] has as its system PC-3 prostate.
For test [6], the system named is SK-MEL-5 melanoma.
In test [7] the test system is UACC-62 melanoma.
Test [8] concerns LOX IMVI melanoma.
Test [9] relates to SK-MEL-28 melanoma.
Test [10] concerns SK-MEL-2 melanoma.
The test system of test [11] is SN12C renal.
In test [12] the test system is UO-31 renal.
Test [13] concerns TK-10 renal.
Test [14] concerns ACHN renal.
Test [15] deals with CAKI-1 renal.
Test [16] has as its system CCRF-CEM leukemia.
Test [17] deals with MOLT-4 leukemia.
In test [18] the test system is A498 renal.
The test system of test [19] is EKVX NSCLC.

Regarding `COc1ccc(-c2nnc(COc3ccc(NC(=O)Nc4ccc(Cl)c(C(F)(F)F)c4)cc3F)o2)cc1`, the growth in test [1] is 8.08% (active); in test [2], 15.6%; in test [3], 21.7%; in test [4] it was -26.6% (active); in test [5] it was -8.78% (active); in test [6] it was 12.3%. The growth in [7] is 19.2%; in test [8], 1.05% (active); in [9], 1.13% (active); in test [10], -7.3% (active); in [11], 21.2%; in test [12], 2.2% (active). Moreover, the growth in test [13] is 35%; in [14], -23.2% (active); in test [15], 4.77% (active); in test [16], 0.195% (active); in test [17], 2.69% (active).
For the molecule `CCNC(=O)C1CCCN1C(=O)C(CCCN=C(N)N)NC(=O)C(CC(C)C)NC(=O)C(CC(C)C)NC(=O)C(Cc1ccc(O)cc1)NC(=O)C(CO)NC(=O)C(Cc1c[nH]c2ccccc12)NC(=O)C(Cc1cnc[nH]1)NC(=O)C1CCC(=O)N1` (stereo unspecified), the growth was 102% in [1]; 90.3% in [2]; 102% in [3]; 94.8% in test [4]; 81.8% in test [5]; 95% in test [6]. For the same molecule, the growth in [7] was 110%; in [8] it was 95.1%; in test [9], 168%; in test [10] it was 102%; in [11], 112%; in [12], 93.7%. The growth in [13] is 110%; in test [14] it was 97%; in test [15], 84.9%; in test [18], 98%; in test [16] it was 54.5%; in [17], 86.5%.
Consider `CCn1c(=O)c2c(=O)c3c4c(oc3oc2c2ccccc21)C(=O)c1ccccc1C4=O`, for which the growth in [1] was 79.6%; in test [2], 120%; in test [3], 90.2%; in test [4] it was 57.7%; in [5] it was 42.4%; in test [6] it was 67.4%. For the same molecule, the growth in test [7] is 64%; in test [8], 32.4%; in test [9], 107%; in test [10] it was 79.9%; in test [11] it was 87.2%; in test [12], 81.8%. For the same molecule, the growth was 112% in test [13]; 79.6% in [14]; 72.6% in [15]; 2.47% (active) in test [16]; -24.5% (active) in [17].
For the molecule `N#Cc1c(NC(=O)c2ccc([N+](=O)[O-])o2)[n+]([O-])c2cc(F)c(F)cc2[n+]1[O-]`, the growth is 95.1% in [1]; 114% in test [2]; 121% in [3]; 102% in [4]; 98.8% in test [5]; 79.6% in test [6]. Moreover, the growth in test [7] is 100%; in test [8], 84.7%; in test [9], 99.7%; in test [10], 34.6%; in [19] it was 149%; in test [11], 108%. The growth in test [12] was 40.8%; in [13] it was 179%; in [14] it was 109%; in test [15] it was 113%; in [18] it was 151%; in test [16], 100%. Also, the growth in [17] was 120%.
In the case of `COc1cc(-c2cc(/C=C3\CCCCC3=O)[nH]n2)cc(OC)c1OC`, the growth in [1] was 94.1%; in test [2], 85.8%; in test [3], 97.5%; in test [4], 92.2%; in test [5], 89.2%; in [6] it was 92.8%. In addition, the growth was 106% in test [7]; 93.8% in test [8]; 114% in test [9]; 94.7% in test [10]; 93.8% in test [11]; 80.8% in test [12]. The growth is 112% in test [13]; 98.7% in test [14]; 91.2% in [15]; 95.2% in test [18]; 69.5% in test [16]; 82% in [17].
With `COc1cc(-c2csc(NC(=O)Nc3ccc(Cl)cc3Cl)n2)cc(OC)c1OC`, the growth in test [1] is 23%; in test [2], 4.13% (active); in test [3], 41.7%; in [4], 25.7%; in [5], 18.7%; in test [6], 18.4%. Besides, the growth was 30.9% in test [7]; 28.9% in test [8]; 62.6% in [9]; 62.7% in [10]; 46.6% in [19]; 59.5% in [11]. In addition, the growth in test [12] was 34.6%; in [13] it was 54.6%; in test [14] it was 30.3%; in test [15], 37.8%; in test [18] it was 34.8%; in [16], 33.3%. Further, the growth in test [17] is 33.4%.
`O=C1CCC(=O)N1Cc1ccccc1`: the growth in test [1] was 99.9%; in [2] it was 80.4%; in test [3], 110%; in [4] it was 101%; in test [5], 100%; in test [6], 102%. Besides, the growth in [7] is 104%; in test [8], 90.5%; in [9], 101%; in test [10] it was 95.1%; in test [19], 97.3%; in test [11] it was 104%. Besides, the growth in test [12] was 98.1%; in [13], 92.2%; in test [14], 101%; in test [15], 94.2%; in [18], 85.8%; in [16] it was 108%. Also, the growth in test [17] was 101%.
As for `Cc1ccc2c(c1)ncn2-c1ncnc2c1CC(C)c1ccccc1N2C` (stereo unspecified), the growth in test [1] was 8.43% (active); in test [2], 43.9%; in test [3], 37.6%; in [4] it was 12.1%; in [5], 20.9%; in test [6], -49.2% (active). The growth in [7] is 21.5%; in [8], 20.8%; in [9], 44.4%; in test [10] it was 32.7%; in [19], 40.8%; in [11] it was 21.2%. Besides, the growth in [12] is 26.9%; in test [13], 8.21% (active); in test [14], 20.2%; in test [15], 19.6%; in [18], -11.7% (active); in test [16] it was 13.3%. Also, the growth in test [17] was 12%.
